PubChem BioAssay (NCI)
About 83,000 compounds went through this panel and 20% of them were active in at least one assay; those are over-represented in the sample as a whole.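 Cells were grown in 96-well plates and exposed to the test compound at a single concentration for 48 hours; results are reported as percent growth, with values below 10 considered active.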 Unmarked numbers belong to inactive results. Activity calls are given as the source filed them.

tested on: PC-3 prostate; assay: NCI-60 one-dose screen, 48 h (100 = growth as untreated, 0 = no growth, -100 = all killed); conditions: 10 µM unless noted

Compound | growth
CCCCCCCOc1cccc(/C=C2\N=C3SCCCN3C2=O)c1 | 85.3%
CN(C)c1ccc(C2(Cl)c3ccccc3N(C)c3ccccc32)cc1 | 7.45% (active)
O=C(Nc1cccc(-n2ccc3c(NC(=O)c4ccccc4)nccc32)c1)c1ccc(N2CCOCC2)c(C(F)(F)F)c1 | 23.7%
Fc1ccc(-c2nc(-c3ccc(-c4nc5ccc(F)cc5[nH]4)cc3)no2)cc1 | 68.7%
Clc1ccc(C2=NN[C@H](c3cn(-c4ccccc4)nc3-c3ccccc3)C2)cc1 | 36.7%
CNC1=C([N+](=O)[O-])C(c2ccccc2O)C(C#N)=C(c2cccs2)O1 (configuration not stated) | 97.7%

tested on: SK-MEL-5 melanoma; assay: as above; conditions: 10 µM unless noted

Compound | growth
CCCCCCCCN(CCCCCCCC)C(=O)CCl | 88.6%
O=C(Nc1ccc(-n2ccc3c(NC(=O)c4ccccc4)nccc32)cc1)c1ccc(N2CCOCC2)c(C(F)(F)F)c1 | 23.7%
O=C1/C(=C/c2ccccc2)SC(=Nc2ccccc2)N1Nc1ccccc1 | -95.7% (active)
C[N+](C)(C)CC(=O)N/N=C\c1ccco1 | 101%
CC(C)CCSc1nc(-c2ccc(F)cc2)c(C#N)c(N2CCN(C)CC2)n1 | 90.4%
CC(=O)Oc1c(Cl)c(Cl)c(Cl)c(Cl)c1Cl | 102%
CN(C)c1nc(-c2cccs2)n2nc(-c3ccc(Cl)cc3)cc2n1 | 64.2%
COc1nccc2c(Sc3ccccc3)nc(N)nc12 | 99.2%
c1cn2cc(-c3ccc4ncn(C5CCCCC5)c4c3)nc(-c3ccc4c(c3)ncn4C3CCCCC3)c2n1 | -89.4% (active)
CCc1onc(-c2ccc(OC)cc2)c1-c1ccccc1OCCN(CC)CC | 81%
CCN(CCC#N)c1ccccc1 | 111%
S=C(S)Oc1cccc2cccnc12 | 110%
COc1ccccc1CNCCCN1C(=O)c2ccc3c4c(ccc(c24)C1=O)C(=O)N(CCCNCCCN)C3=O | -97.8% (active)
CC(C)c1ccc(-c2cnc3nonc3n2)cc1 | 32.5%
CN1CCCN(CCNc2nccc(-c3c(-c4cccc(O)c4)nc4sccn34)n2)S1(=O)=O | 37.7%
COc1ccccc1CNCCCN1C(=O)c2ccc3c4c(ccc(c24)C1=O)C(=O)N(CCCCNCCCN)C3=O | -97.1% (active)
CCC(=O)OCc1ccc(OC)cc1 | 108%
COc1ccc2[nH]cc(C3(c4c[nH]c5ccc(OC)cc45)C(=O)Nc4ccc(F)cc43)c2c1 | 84.1%
CN1C(=O)NC(Cc2c[nH]c3c(Cl)cccc23)C1=O (configuration not stated) | 98.5%

Compound | growth
NC(N)=N/N=C/c1ccc(Cl)cc1 | 74.5%
CC(C)(c1ccccc1)c1cc(O)c(C(C)(C)c2ccccc2)cc1O | 11.3%
COc1cc(-c2nn(C(=O)NCCN3CCN(C)CC3)cc2-c2ccncc2)ccc1Cl | 62.4%
CCCCCCCCCCCCCCCCCC(=O)[O][Sn]([CH2]CCC)([CH2]CCC)[CH2]CCC | -99.9% (active)
CC(C)c1nc2ccccc2n1CC(=O)N/N=C/c1cccc(O)c1 | 100%
O=C(Nc1ccc(Cl)cc1)c1cc(-c2ccc(Cl)cc2)c2sc(=O)[nH]c2n1 | -19.6% (active)
Oc1ccc(-c2nnc3c4[nH]ccc4ncn23)cc1 | 104%
Cc1nc(N)nc2c1CCC(Nc1ccccc1)S2 (configuration not stated) | 99.1%
NNC(=O)CSc1nc2scc(-c3ccccc3)c2c(=O)n1-c1ccccc1 | 88.4%
COC(=O)C(Br)(C(=O)OC)C(Br)C(Br)C(Br)c1ccccc1 (configuration not stated) | 98.4%
COc1cnc2c(c1)C(=O)c1c-2n(CCCN2CCN(C)CC2)c(=O)c2cc(Cl)ccc12 | 65.4%
COc1cc([N+](=O)[O-])cc(OC)c1OC | 113%
O=c1oc2ccccc2cc1-c1cc(-c2ccc(-c3cc(-c4cc5ccccc5oc4=O)nc(-c4cc5ccccc5oc4=O)c3)cc2)cc(-c2cc3ccccc3oc2=O)n1 | 101%
CCCCCCCOc1cccc(/C=C2\N=C3SCCCN3C2=O)c1 | 90.1%
CN(C)c1ccc(C2(Cl)c3ccccc3N(C)c3ccccc32)cc1 | 79.9%
O=C(Nc1cccc(-n2ccc3c(NC(=O)c4ccccc4)nccc32)c1)c1ccc(N2CCOCC2)c(C(F)(F)F)c1 | -68.6% (active)
Fc1ccc(-c2nc(-c3ccc(-c4nc5ccc(F)cc5[nH]4)cc3)no2)cc1 | 74.4%
Clc1ccc(C2=NN[C@H](c3cn(-c4ccccc4)nc3-c3ccccc3)C2)cc1 | 80.8%
CNC1=C([N+](=O)[O-])C(c2ccccc2O)C(C#N)=C(c2cccs2)O1 (configuration not stated) | 97%

tested on: UACC-62 melanoma; assay: as above; conditions: 10 µM unless noted

Compound | growth
CCCCCCCCN(CCCCCCCC)C(=O)CCl | 82.9%
O=C(Nc1ccc(-n2ccc3c(NC(=O)c4ccccc4)nccc32)cc1)c1ccc(N2CCOCC2)c(C(F)(F)F)c1 | 49.4%
O=C1/C(=C/c2ccccc2)SC(=Nc2ccccc2)N1Nc1ccccc1 | -4.34% (active)
C[N+](C)(C)CC(=O)N/N=C\c1ccco1 | 101%
CC(C)CCSc1nc(-c2ccc(F)cc2)c(C#N)c(N2CCN(C)CC2)n1 | 87.2%
CC(=O)Oc1c(Cl)c(Cl)c(Cl)c(Cl)c1Cl | 88%
CN(C)c1nc(-c2cccs2)n2nc(-c3ccc(Cl)cc3)cc2n1 | 70.7%
COc1nccc2c(Sc3ccccc3)nc(N)nc12 | 102%
c1cn2cc(-c3ccc4ncn(C5CCCCC5)c4c3)nc(-c3ccc4c(c3)ncn4C3CCCCC3)c2n1 | -47.7% (active)
CCc1onc(-c2ccc(OC)cc2)c1-c1ccccc1OCCN(CC)CC | 97.7%
CCN(CCC#N)c1ccccc1 | 98.2%
S=C(S)Oc1cccc2cccnc12 | 96.4%
COc1ccccc1CNCCCN1C(=O)c2ccc3c4c(ccc(c24)C1=O)C(=O)N(CCCNCCCN)C3=O | -50% (active)
CC(C)c1ccc(-c2cnc3nonc3n2)cc1 | 14.2%
CN1CCCN(CCNc2nccc(-c3c(-c4cccc(O)c4)nc4sccn34)n2)S1(=O)=O | -12.6% (active)
COc1ccccc1CNCCCN1C(=O)c2ccc3c4c(ccc(c24)C1=O)C(=O)N(CCCCNCCCN)C3=O | -68.7% (active)
CCC(=O)OCc1ccc(OC)cc1 | 105%
COc1ccc2[nH]cc(C3(c4c[nH]c5ccc(OC)cc45)C(=O)Nc4ccc(F)cc43)c2c1 | 82.3%
CN1C(=O)NC(Cc2c[nH]c3c(Cl)cccc23)C1=O (configuration not stated) | 96.1%

Compound | growth
NC(N)=N/N=C/c1ccc(Cl)cc1 | 78.8%
CC(C)(c1ccccc1)c1cc(O)c(C(C)(C)c2ccccc2)cc1O | 20.6%
COc1cc(-c2nn(C(=O)NCCN3CCN(C)CC3)cc2-c2ccncc2)ccc1Cl | 57.6%
CCCCCCCCCCCCCCCCCC(=O)[O][Sn]([CH2]CCC)([CH2]CCC)[CH2]CCC | -60.6% (active)
CC(C)c1nc2ccccc2n1CC(=O)N/N=C/c1cccc(O)c1 | 86.3%
O=C(Nc1ccc(Cl)cc1)c1cc(-c2ccc(Cl)cc2)c2sc(=O)[nH]c2n1 | -14.7% (active)
Oc1ccc(-c2nnc3c4[nH]ccc4ncn23)cc1 | 95.2%
Cc1nc(N)nc2c1CCC(Nc1ccccc1)S2 (configuration not stated) | 108%
NNC(=O)CSc1nc2scc(-c3ccccc3)c2c(=O)n1-c1ccccc1 | 90.2%
COC(=O)C(Br)(C(=O)OC)C(Br)C(Br)C(Br)c1ccccc1 (configuration not stated) | 60.2%
COc1cnc2c(c1)C(=O)c1c-2n(CCCN2CCN(C)CC2)c(=O)c2cc(Cl)ccc12 | -49% (active)
COc1cc([N+](=O)[O-])cc(OC)c1OC | 101%
O=c1oc2ccccc2cc1-c1cc(-c2ccc(-c3cc(-c4cc5ccccc5oc4=O)nc(-c4cc5ccccc5oc4=O)c3)cc2)cc(-c2cc3ccccc3oc2=O)n1 | 99.1%
CCCCCCCOc1cccc(/C=C2\N=C3SCCCN3C2=O)c1 | 79.6%
CN(C)c1ccc(C2(Cl)c3ccccc3N(C)c3ccccc32)cc1 | 35.2%
O=C(Nc1cccc(-n2ccc3c(NC(=O)c4ccccc4)nccc32)c1)c1ccc(N2CCOCC2)c(C(F)(F)F)c1 | 40.1%
Fc1ccc(-c2nc(-c3ccc(-c4nc5ccc(F)cc5[nH]4)cc3)no2)cc1 | 75.5%
Clc1ccc(C2=NN[C@H](c3cn(-c4ccccc4)nc3-c3ccccc3)C2)cc1 | 76.5%
CNC1=C([N+](=O)[O-])C(c2ccccc2O)C(C#N)=C(c2cccs2)O1 (configuration not stated) | 89.3%
